Measured values published in PMC12136788.
Positions count from the first letter of the chain named. The full ranking holds about 5,800 sequences; the median of “enrichment r” is about 0.54, and the highest 2% start at about 16. Shown is part of a subset that was picked to be rich in the highest values.

B1: chr19:7961171:7961272:-|3pUTR|ENSG00000066044|msi1|FALSE|unique (ssRNA)
RNA: GGGAGUUCUACAGUCCGACGAUCGGCGGGAUUCCCGCUUCUGAAACUCCCCCUGGAGUCUCACUCCCACACAUGCCCAUAGCUAGCAUUCAACAGAGAACUCUGUCUUAAGCUUCAACUGUGAAAAUGAUGACGGGCUUGUAGCAACAGAGGAUUGAGCAUCA
B2: chr8:52110837:52113338:-|three_prime_utr|ENSG00000147488|control|control|control (ssRNA)
RNA: GGGAGUUCUACAGUCCGACGAUCCCCCGGAAUGCAAAGCUCUACUGGAAAGUAUCAAACAGGCAGUGAAGGGUAUCCAUGUGUAGGAUCACAGCGCUGCCGGGCAACAGAAGUUACCAACAGCAGUAAACUCCAGAUGGAUCUCAACAGAGGAUUGAGCAUCA
B3: ENSG00000107863:be:win_4051|CDS|ENSG00000107863|bound_else_gene|NA|bound_elsewhere_windowed (ssRNA)
RNA: GGGAGUUCUACAGUCCGACGAUCGUGCAGGAGGAAAGCACAGUAGACUCCCAGCCAGUGCCAAACAUAGAUCAUUUACUCACCAACAUUGGAAGGACAGGAGUCUCCCCAGGAGAUGUAUCAGAUUCAGCUACUAGUGACUCACAACAGAGGAUUGAGCAUCA
B4: ENSG00000107863:be:win_5501|CDS|ENSG00000107863|bound_else_gene|NA|bound_elsewhere_windowed (ssRNA)
RNA: GGGAGUUCUACAGUCCGACGAUCCUGUAAACCGGUUAAAACCAAAAUGCUCAGCCCAGGACCUUUCCAUCUCAGACUGGCUGGCCAGGGAACGCCUACGCACCAGUACCUCUGACCUUAGCAGAGGAGAAAUCGGAGAUCCCCCAACAGAGGAUUGAGCAUCA
B5: ENSG00000165219:stop:overlap|stop_codon|ENSG00000165219|stop_codon|NA|stop_codon (ssRNA)
RNA: GGGAGUUCUACAGUCCGACGAUCUACCUAUAGGUAAAGAGAAUUUCUCGUAUUGGAGCUUUCUCUUAAAUCUAAUAUUUCAUUAGCCUUUGUUAUUGCUGAGUGUUUUGGAACAUAUGUUUAAGUACUUGGGAAAGUCUUUCUCAACAGAGGAUUGAGCAUCA
B6: chr7:123541454:123541562:-|3pUTR|ENSG00000128609|unk|FALSE|unique (ssRNA)
RNA: GGGAGUUCUACAGUCCGACGAUCUCCAUAGUGUCAUUUUAUUUUAGUCAUUAUUGAAUUAUACCAUUUACUCUGUUUUCUUAUAGUCUUAAUUUUAUUAUAUUUUGUUGUUACUGUAUUAUAUUUGAAAACCUUCAAAUUAGACAACAGAGGAUUGAGCAUCA
B7: chr10:117282838:117282939:-|3pUTR|ENSG00000165650|unk|FALSE|bound_elsewhere (ssRNA)
RNA: GGGAGUUCUACAGUCCGACGAUCCCCCUUGUGUUAUUUUUCUUCCUCUUGGUUUUUGAAUUAGUGUUAAAUAGAAUACUGUCUAGAUUCUUAAAAUAUUUUCAUUUCCAUCAUGGUUAUAACAAAUUUGCUGCAUGCCCAAACCAACAGAGGAUUGAGCAUCA
B8: chr3:15254852:15254953:-|3pUTR|ENSG00000131370|msi1|FALSE|unique (ssRNA)
RNA: GGGAGUUCUACAGUCCGACGAUCAAACUGUUAAUUCUGUCACAGCCUGUAUAUUUUAGUCAUUUGUAAAUCUCUUCAUACAAUAGUGACUUCUUUUUUGACUGAUACAGUAUCUUAAUUACAAGGUUAUUUUGUACUUGUCUUCAACAGAGGAUUGAGCAUCA
B9: chr5:113594843:113594944:+|3pUTR|ENSG00000047188|msi1|FALSE|bound_elsewhere (ssRNA)
RNA: GGGAGUUCUACAGUCCGACGAUCCAACAUAAAAUCUUGAGAACCUUCUACUUUCUCUGGGAAAGCAUUAUAUAGUGGUGCAUUAGUUUAGAAAGUCAGCUAUGAUUUUGCCUAUAGUUCUAGUUAUUAGCUUUGGGGUUUUCUCAACAGAGGAUUGAGCAUCA
B10: chr2:216672374:216672548:-|3pUTR|ENSG00000115461|msi1|total|mutant (ssRNA)
RNA: GGGAGUUCUACAGUCCGACGAUCUUUUUCUUUUUUUUUUUGAAGACAGCAAUAACCACAGUACAUAUUACUGCCGUUCUCUACCGUUUUACAUACAUUCAUACCAUAACUCUGUUCUCUCCUCUUUUUUGUUUUCAACUUUAACAACAGAGGAUUGAGCAUCA
B11: chr5:113594843:113594944:+|3pUTR|ENSG00000047188|msi1|total|mutant (ssRNA)
RNA: GGGAGUUCUACAGUCCGACGAUCCAACAUAAAAUCUUGAGAACCUUCUACUUUCUCUGGGAAAGCAUUAUACCGUGGUGCAUCCGUUCCGAAAGUCAGCUAUGAUUUUGCCUACCGUUCCCGUUAUCCGCUUUGGGGUUUUCUCAACAGAGGAUUGAGCAUCA
B12: chr2:216672374:216672548:-|3pUTR|ENSG00000115461|msi1|FALSE|unique (ssRNA)
RNA: B10 RNA with C73U, C74A, C83U, C84A
B13: chr10:16593140:16593241:-|3pUTR|ENSG00000148484|unk|FALSE|unique (ssRNA)
RNA: GGGAGUUCUACAGUCCGACGAUCUUAUUUUUCUUUUCACUCUCUUUCUAAUGCUUCCCACCUUACCUUUUAGAUUCUUUUGCUAGGUGGGAGAUUGUUAUAAGGUCUUUAAACCAUUUCCAUUUGUUUCUUUAACAUUACCAACAACAGAGGAUUGAGCAUCA
B14: chr10:30313878:30313980:-|CDS|ENSG00000107951|unk|FALSE|unique (ssRNA)
RNA: GGGAGUUCUACAGUCCGACGAUCUGUUUUUAUAUUUAAGCCCUUCAUGUACUUACUCAUUUUUUCUUCUGUGUAAUAAUCUAUAGGGAAGGGAGCAAAACAAACCUGAUUCUUCUCCUCUGUACAUUCAGAAUCCAUUUGAAACAACAGAGGAUUGAGCAUCA
B15: chr1:93361585:93361687:+|3pUTR|ENSG00000117505|unk|total|mutant (ssRNA)
RNA: GGGAGUUCUACAGUCCGACGAUCUUUAACUUGCCGUUACCGUUUACUUAUUGUUUUCCGAAUUACUUUUACAUUUUCCCAACCCGAUGGCCCCGAGUCCAACAUUACCUUUUGAGAUGACAUUAUUGUCUCCAUAAUUGAGUGCAACAGAGGAUUGAGCAUCA
B16: chr1:93361585:93361687:+|3pUTR|ENSG00000117505|unk|FALSE|unique (ssRNA)
RNA: B15 RNA with C33U, C34A, C39U, C40A, C57U, C58A, C83U, C84A, C92U, C93A

Each binder was assayed against MSI1 full-length (mouse, UniProt Q61474 1-362) (assay: nsRBNS (natural sequence RNA bind-n-seq); RBNS binding buffer (assumed for nsRBNS): 25 mM Tris pH 7.5, 150 mM KCl, 3 mM MgCl2, 0.01% Triton X-100, 500 ug/ml BSA, 20 U/ml SUPERase-In, 4 C; UNK is unkempt and MSI1 is Musashi-1; names of the RNAs are library labels; protein concentration not given here; high values mean tight binding).
MSI1 full-length, sequence (Q61474 whole entry): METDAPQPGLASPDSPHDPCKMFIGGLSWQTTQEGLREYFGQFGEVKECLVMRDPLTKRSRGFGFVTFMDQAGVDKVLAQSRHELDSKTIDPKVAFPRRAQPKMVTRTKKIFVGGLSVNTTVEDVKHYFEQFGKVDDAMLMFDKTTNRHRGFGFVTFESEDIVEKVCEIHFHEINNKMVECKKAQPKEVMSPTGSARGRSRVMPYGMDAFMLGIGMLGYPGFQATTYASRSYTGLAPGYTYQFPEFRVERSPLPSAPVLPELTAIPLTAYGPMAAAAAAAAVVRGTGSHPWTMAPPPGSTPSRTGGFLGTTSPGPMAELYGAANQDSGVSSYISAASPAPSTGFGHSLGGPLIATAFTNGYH

| Binder | binding signal [enrichment R] |
| --- | --- |
| B1 | 0.313 |
| B2 | 0.319 |
| B3 | 1.93 |
| B4 | 0.497 |
| B5 | 1.03 |
| B6 | 42.9 |
| B7 | 3.9 |
| B8 | 0.848 |
| B9 | 31.3 |
| B10 | 7.36 |
| B11 | 0.394 |
| B12 | 21.2 |
| B13 | 10.5 |
| B14 | 1.04 |
| B15 | 1.55 |
| B16 | 56.8 |
